Consider 40 molecules from PubChem BioAssay (Tox21).

Inconclusive results are not listed. Entries that show only a call come without a potency. Activity calls are given as the source filed them. The call rests on the fitted dose curve.

D(2) dopamine receptor (Homo sapiens), sequence (P14416 whole entry, looked up): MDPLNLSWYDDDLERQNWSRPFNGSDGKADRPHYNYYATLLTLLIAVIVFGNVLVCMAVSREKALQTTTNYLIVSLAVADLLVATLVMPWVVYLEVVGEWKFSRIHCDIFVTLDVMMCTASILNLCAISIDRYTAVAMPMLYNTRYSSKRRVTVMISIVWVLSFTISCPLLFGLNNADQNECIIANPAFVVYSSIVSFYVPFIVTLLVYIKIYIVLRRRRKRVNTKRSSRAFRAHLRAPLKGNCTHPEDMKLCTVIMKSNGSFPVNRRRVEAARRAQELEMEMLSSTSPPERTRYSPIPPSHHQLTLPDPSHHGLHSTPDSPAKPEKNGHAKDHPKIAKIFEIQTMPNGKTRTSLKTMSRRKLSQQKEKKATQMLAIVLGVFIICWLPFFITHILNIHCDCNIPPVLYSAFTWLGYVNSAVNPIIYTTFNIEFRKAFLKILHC

The assay has as its target D(2) dopamine receptor (Homo sapiens) (UniProt P14416). In words: Dopamine D2 receptor (DRD2) small molecule agonists, cell-based qHTS assay (AID 1963594). Further: nearly all actives have a fitted effect of over 35% in size. The note with it: HEK293-DRD2 cAMP HTRF, agonist mode, 30 min; series mostly up to 92.4 µM. An excerpt:
National Center for Advancing Translational Sciences [NCATS]
Division of Preclinical Innovation [DPI]
U.S. Environmental Protection Agency [EPA]
National Institutes of Environmental Health Sciences [NIEHS]
National Toxicology Program [NTP]
U.S. Food and Drug Administration [FDA]
DRD2 is the D2 subtype of the dopamine receptor, which is coupled to Gi subtype of G protein-coupled receptor. This G protein-coupled receptor inhibits adenylyl cyclase activity. The DRD2-HEK293 cell line stably expressing D2 dopamine receptor can be used for screening agonists and antagonists of interactions between D2 and its ligands. The Hek293-DRD2 cAMP assay is based on HTRF technology. It measures changes of cAMP accumulation in response to Gi coupled GPCR activation or inhibition.
Tox21 Assay Protocol Summary:
DRD2-Hek293 cells were dispensed at 600 cells/3uL/well in 1536-well white plates using a Multidrop Dispenser. After the assay plates were incubated at a 37 C/5% CO2 incubator for 24 h, 1 uL of Ro20-1724 at final concentration of 0.1 mM was transferred to the assay plate by a Flying Reagent Dispenser. Following Ro20-1724 addition, 23 nL of compound dissolved in DMSO, positive controls or DMSO only was added to the assay plates via Wako pintool station. The assay plates were incubated at room temperature for 10 min. Next, 1 uL of NKH477 at 200nM was added into the plates. After the assay plates were incubated at room temperature for an additional 30 min, 2.5 ul/well of cAMP-d2 and 2.5 ul/well of anti-cAMP-cryptate were added respectively into the assay plates using a Flying Reagent Dispenser. The plates were incubated at room temperature for 1 h. The fluorescence intensity in the plates was measured at 340 nm excitation and 665 & 620 nm emission by an Envision plate reader.
In general terms: Quantitative high-throughput screening tests each substance at several concentrations.
In the case of `O=c1cc(-c2ccc(O)cc2)oc2cc(O)cc(O)c12`, the Potency result was “inactive”.
Consider `CN1CCC[C@@H]1c1cccnc1`, for which the Potency entry is “inactive”.
Same read-out and setting: in the case of `CC(=O)NCCCS(=O)(=O)O` it was “inactive”.
Consider `CCCNCC(O)COc1ccccc1C(=O)CCc1ccccc1` (stereo not given), for which the Potency result was “inactive”.
On the same count and under the same terms, in the case of `COc1cc2ncnc(Nc3ccc(F)c(Cl)c3)c2cc1OCCCN1CCOCC1` it was “inactive”; in that of `CC(C)(C)Cl`, “inactive”.
On the same count and under the same terms, the result for `CC(C)c1ccc2cc(C(C)C)ccc2c1` reads “inactive”; that for `CCC(=O)C1CC(C(C)C)CC=C1C` (stereo not given), “inactive”.
On to `COC(=O)c1nc(Cl)c(Cl)nc1N`, for which the Potency entry is “inactive”.
With `CC=O`, the Potency result was “inactive”.
`Oc1cccc2c(O)cccc12`: the Potency entry is “inactive”.
Regarding `CN(C)CCN(C)CCO`, the Potency result is “inactive”.
The same measure, in the same setting: the result for `Cc1nccn1-c1ccc(Sc2cccc(C3(C(N)=O)CCOCC3)c2)cc1` reads “inactive”.
As for `CC(C)n1c(/C=C/[C@@H](O)C[C@@H](O)CC(=O)O)c(-c2ccc(F)cc2)c2ccccc21`, the Potency result was “inactive”.
For the molecule `C=C[Si](OC(C)=O)(OC(C)=O)OC(C)=O`, the Potency entry is “inactive”.
On to `CCC(C)(CN(C)C)OC(=O)c1ccccc1` (stereo not given), for which the Potency result is “inactive”.
For the molecule `CC(C)=CCCC(C)CC(=O)O` (stereo not given), the Potency result is “inactive”.
On the same count and under the same terms, the result for `NS(=O)(=O)c1ccc(C(=O)O)cc1` reads “inactive”; that for `N[C@@H](CS)C(=O)O`, “inactive”; that for `Cc1cc(O)c2c(c1)C(=O)c1cc(O)cc(O)c1C2=O`, “inactive”.
For the molecule `CO/N=C(/C(=O)N[C@@H]1C(=O)N2C(C(=O)OCOC(=O)C(C)(C)C)=C(C)CS[C@H]12)c1csc(N)n1`, the Potency entry was “inactive”.
Same read-out and setting: in the case of `CCC(C)(C)c1ccc(CC(C)CN2C[C@@H](C)O[C@@H](C)C2)cc1` (stereo not given in full) it was “inactive”.
In the case of `CCCC(=O)O[C@]1(C(=O)COC(=O)CC)CC[C@H]2[C@@H]3CCC4=CC(=O)CC[C@]4(C)[C@H]3[C@@H](O)C[C@@]21C`, the activation is 3.82% [at 19 µM] (inactive).
Take `CC1CN(c2ccccc2)NC1=O` (stereo not given): the Potency result is “inactive”.
For the molecule `CCc1ccc2c(c1)C(=O)c1ccccc1C2=O`, the Potency entry is “inactive”.
For the molecule `C=O`, the Potency entry was “inactive”.
Still for that read-out and setting: in the case of `CN(C(=O)CN(CCO)CC(=O)N(C)C(C)(C)Cc1ccccc1)C(C)(C)Cc1ccccc1` it was “inactive”; in that of `CC(C)(C)C(=O)c1ccccc1`, “inactive”; in that of `CC(COc1ccccc1)NN` (stereo not given), “inactive”.
Still for that read-out and setting: the result for `Cc1ccc(N=Nc2c(O)c(C(=O)O)cc3ccccc23)c(S(=O)(=O)O)c1` reads “inactive”.
Take `O=C(Nc1ccc(S(=O)(=O)N2CCOCC2)cc1)c1cc(Cl)ccc1NS(=O)(=O)c1ccc(Cl)s1`: the Potency entry was “inactive”.
As for `[Cl][Bi]([Cl])([c]1ccccc1)([c]1ccccc1)[c]1ccccc1`, the Potency result was “inactive”.
On the same count and under the same terms, in the case of `C[C@H](NC(CCc1ccccc1)C(=O)O)C(=O)N1CCC[C@H]1C(=O)O` (stereo not given in full) it was “inactive”; in that of `CC(C)C1CCC(C(=O)N[C@H](Cc2ccccc2)C(=O)O)CC1` (stereo not given in full), “inactive”.
`CC(C)(C)c1csc(-c2cc3cc(OCc4ccccc4CC(=O)O)ccc3o2)n1`: the Potency result is “inactive”.
On the same count and under the same terms, in the case of `CCCCNCCCC` it was “inactive”; in that of `CCc1c(C)[nH]c2c1C(=O)C(CN1CCOCC1)CC2` (stereo not given), “inactive”; in that of `CCCCCOC(=O)CCCCC`, “inactive”.
Still for that read-out and setting: in the case of `O=C1CCC/C=C\CCCCCCCCCC1` it was “inactive”.
With `CN1CC[C@H](c2c(O)cc(O)c3c(=O)cc(-c4ccccc4Cl)oc23)[C@H](O)C1`, the Potency entry was “inactive”.
